# Sampled rows, rich in hits. Any-hit rate of the full collection: about 19%.
# TDP1 block: blocks human tyrosyl-DNA phosphodiesterase 1; Q9NUW8; recombinant TDP1, AlphaScreen DNA substrate cleavage; Potency, µM (doses to about 130 µM), most hits filed as inhibitors; 350,000 compounds, 0.28% hits; AID 485290; further: nearly all actives have a fitted effect of over 40% in size
# Target sequence (Q9NUW8 whole entry, looked up): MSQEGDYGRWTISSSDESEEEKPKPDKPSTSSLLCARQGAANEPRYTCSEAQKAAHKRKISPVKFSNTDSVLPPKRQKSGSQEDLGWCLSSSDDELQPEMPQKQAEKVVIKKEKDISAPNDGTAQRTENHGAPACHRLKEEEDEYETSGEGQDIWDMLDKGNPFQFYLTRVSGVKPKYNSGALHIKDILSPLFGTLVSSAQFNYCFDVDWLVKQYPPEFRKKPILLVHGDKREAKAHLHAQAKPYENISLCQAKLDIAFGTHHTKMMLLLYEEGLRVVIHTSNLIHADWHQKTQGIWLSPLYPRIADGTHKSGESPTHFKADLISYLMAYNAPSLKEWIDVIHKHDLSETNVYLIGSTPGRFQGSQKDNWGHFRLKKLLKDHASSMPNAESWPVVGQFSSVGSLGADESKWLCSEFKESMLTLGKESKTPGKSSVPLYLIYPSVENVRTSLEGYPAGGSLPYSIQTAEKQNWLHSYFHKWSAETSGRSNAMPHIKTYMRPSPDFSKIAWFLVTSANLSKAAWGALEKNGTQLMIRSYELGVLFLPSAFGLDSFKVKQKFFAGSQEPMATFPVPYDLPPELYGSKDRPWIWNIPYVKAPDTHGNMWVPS
#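 Compounds were preincubated with Tdp1 (1 nM final) for 15 min at room temperature before substrate (15 nM final) started a 5 min reaction; beads (10 ug/ml final) were then added for 10 min before AlphaScreen detection.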
# IL-1B inflam inh: blocks inflammasome-driven IL-1 beta release; THP-1 LPS/ATP IL-1B secretion, AlphaLISA, 16 h; stronger effect = lower value; activity change, % at 57.5 µM; 360,000 compounds, 4.7% hits; AID 743279; in the data active means activity change below about -50%; inconclusive means mostly about -30% to -49%
#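 THP-1 cells pretreated 1 hr with compounds (up to 57.5 uM final), then stimulated with LPS (250 ng/mL final) plus ATP (1.25 mM final); secreted IL-1B measured by AlphaLISA after 16 hr, decreased signal indicating inhibition.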
# TDP1 cell CPT: DT40-hTDP1 cell growth loss with CPT | 420,000 compounds, 12% hits | chicken DT40 Tdp1-/-;hTDP1 cells + 20 nM CPT, ATP luminescence, 48 h | Potency, µM (titrated, usually from 46.2 µM), actives largely listed as inhibitors | AID 686979; further: nearly all actives have a fitted effect of over 55% in size
#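 Cell growth measured by CellTiter-Glo luminescence after a minimum 48 h, 37 C compound exposure with 20 nM CPT in Tdp1-knockout DT40 cells stably expressing hTDP1, seeded 400/well; qHTS titration format.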
# Giardia killer: kills Giardia lamblia; activity change, % at 7.66 µM, hits read low; AID 540267; 340,000 compounds, 0.15% hits; Giardia lamblia trophozoite viability; in the data active means activity change below about -80%; inconclusive means between about -30% and that limit;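 further: parasites exposed to compound for two days anaerobically before the ATP read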
#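 Giardia lamblia trophozoites (100 cells/well) were incubated with compounds for 48 h at 37 deg C under anaerobic conditions. Viability was read as ATP content by one-step luminescence after 15-30 min at room temperature.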
# ELG1 repair inh: blocks ELG1-dependent DNA repair in HEK293T cells; HEK293T ELG1-luciferase reporter, luminescence, 16 h; DNA damage induced by 5-fluorouridine; Potency, µM (top dose mostly 46.1 µM), hits mostly inhibitors; 330,000 compounds, 2.3% hits; AID 504467; further: nearly all actives have a fitted effect of over 55% in size
#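 In this reporter screen, reduction of luminescence relative to DMSO vehicle indicated activity. Compounds and 5-fluorouridine were added together to 2,000 cells per well, incubated for 16 hr at 37 °C, then developed with ONE-Glo.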
# DT40 TDP1 no CPT: qHTS for Inhibitors of human tyrosyl-DNA phosphodiesterase 1 (TDP1): qHTS in cells in absence of CPT; Potency, µM (top dose mostly 46.2 µM), usual class: inhibitors; 420,000 compounds, 15% hits; DT40 Tdp1-/- hTDP1 cells, no CPT, ATP luminescence, 48 h; further: nearly all actives have a fitted effect of over 55% in size
#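 Growth of hTDP1-complemented DT40 Tdp1-knockout cells is measured by ATP luminescence after at least 48 hr compound exposure at 37 °C, with DMSO substituting for the 20 nM CPT used in the parallel screen.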
# Numbers stand for hits; i = inactive; ? = inconclusive; nt = no result given; [ ] = another dose, or the depositor's remark. Unless noted, the call rests on the fitted dose curve; in most records, active means well fitted curve in the direction sought with a large enough effect; inconclusive means small, poorly fitted or top-dose-only effect, or another doubt; inactive means no such curve, though single readings can be large; an effect the other way counts as inactive or inconclusive.
SMILES,TDP1 block,IL-1B inflam inh,TDP1 cell CPT,Giardia killer,ELG1 repair inh,DT40 TDP1 no CPT
CCc1ccc(-c2nc3c(c(SCc4ccccc4)n2)Cc2c(CO)cnc(C)c2O3)cc1,i,nt,i,nt,nt,i
CCOc1ccc(N(C(=O)c2snc(C(N)=O)c2N)C(C(=O)NCC2CCCO2)c2ccco2)cc1 (stereo unspecified),i,i,?,i,i,?
CCCCn1c(=NC(=O)c2ccc3c(c2)OCO3)c(C#N)cc2c(=O)n3cccc(C)c3nc21,i,i,7.3µM,i,i,9.2µM
CCN1C(=O)C2(C(C#N)=C(N)Oc3c2c(C)nn3-c2ccccc2)c2ccccc21 (stereo unspecified),i,i,18µM,i,i,16µM
CN(C)c1nc(C=C(C#N)C#N)c(Cl)n1-c1ccc(F)cc1,i,-97,4.1µM,i,?,5.2µM
Cc1ccc(S(=O)(=O)c2cnc(-c3ccccc3)[nH]c2=O)cc1,nt,nt,i,i,nt,i
CC(=O)Oc1ccc(C(=O)Nc2cccc(C(=O)c3cccc(NC(=O)c4ccc(OC(C)=O)cc4)c3)c2)cc1,nt,i,?,i,23.1µM,23.1µM
COC(=O)[C@@]12CCCCN1[C@H](c1ccc(-c3ccc(Cl)c(Cl)c3)cc1)[C@H]1C(=O)N(C)C(=O)[C@H]12,i,i,12µM,i,i,16µM
CC(/C=C/c1ccc(O)cc1)=N/O,i,i,15µM,i,23µM,21µM
O=C(Cn1ncn2c(cc3cc(F)ccc32)c1=O)NC1CCCCC1,i,nt,i,nt,nt,i
Cc1cccc(NC(=O)COc2ccc(-c3nn(C)c(=O)c4ccccc34)cc2)c1,i,-52,12µM,i,15µM,16µM
COc1ccccc1C1C2=C(N=c3s/c(=C/c4cccc(OCC(=O)O)c4)c(=O)n31)c1ccccc1CC2 (stereo unspecified),i,i,i,i,i,i
O=C(C1=NNCC1c1ccc(Cl)cc1)C1CO1 (stereo unspecified),i,-67,8.2µM,i,?,?
CC(C)Cc1ccc(S(=O)(=O)NCc2nc3cccnc3n2Cc2ccccc2)cc1,i,nt,?,nt,nt,18µM
O=C(NNc1ccccn1)C(=O)NNS(=O)(=O)c1ccc(F)cc1,i,i,i,i,21µM,?
Cn1c(=O)c2c(nc(SCC(=O)c3ccccc3F)n2C)n(C)c1=O,i,nt,nt,nt,i,nt
C/C(Cl)=C/Cn1c(N2CCCC2)nc2c1c(=O)n(C)c(=O)n2C,i,i,?,i,?,?
Cc1cccc(OCc2cc(=O)n3c4c(sc3n2)CCCC4)c1C,i,nt,i,nt,nt,i
COc1ccccc1/C=C/c1nc(S(=O)(=O)c2ccccc2)c(NCCN(C)C)o1,i,i,?,i,i,20.6µM
Cc1cc(C(=O)c2ccc3ccccc3c2)c(C)o1,nt,i,i,i,nt,?
CCCSCCCNC(=O)C1CCN(C(=O)c2cc3sccc3n2C)CC1,i,nt,21µM,nt,nt,21µM
CCc1cc2c(NCC3CCCO3)nc(C)nc2s1 (stereo unspecified),i,i,13µM,i,?,?
CCOC(=O)CN1C(=O)CSc2ccc(S(=O)(=O)N3CCCC3)cc21,i,-52,i,i,i,?
CN(C)c1ccc(/C=C/c2ccnc3ccc(I)cc23)cc1,nt,nt,3.16µM,nt,nt,3.98µM
O=C(NCc1ccccn1)C(=O)NCC1OCCN1S(=O)(=O)c1ccc(F)cc1 (stereo unspecified),i,i,i,i,i,i
SMILES,TDP1 block,IL-1B inflam inh,TDP1 cell CPT,Giardia killer,ELG1 repair inh,DT40 TDP1 no CPT
COc1ccc(OC)c(NC(=O)c2nc(SCc3ccc(F)cc3)ncc2Cl)c1,i,nt,i,nt,nt,i
COc1cc(COc2cc(N)c(Cl)cc2C(=O)CCC2CCN(CCNS(C)(=O)=O)CC2)cc(OC)c1,i,nt,27µM,nt,nt,16µM
C/C(=N\NC(=O)c1ccoc1C)c1ccc(Cl)s1,i,?,i,i,?,i
CN1CCCC1CCNc1ccc2c(=O)c3ccccc3oc2c1 (stereo unspecified),nt,-83,?,i,?,18µM
COC(=O)[C@]12CCCCC=C1N(Cc1ccc3c(c1)OCO3)C(=O)[C@H](CC(=O)N1CCN(C(=O)c3ccco3)CC1)C2,nt,-55.9,?,nt,nt,?
COc1cc2c(cc1OC)C(C(=O)Nc1ccc3c(c1)OCCO3)C1c3ccccc3CCN1C2=O (stereo unspecified),i,i,?,i,i,23µM
CCCCN1CCCC1C(=O)Nc1c(C)cc(C)cc1C (stereo unspecified),i,nt,?,nt,nt,?
Cc1cc(C(C)(C)C)cc(C)c1S(=O)(=O)N1CC(=O)Nc2ccccc21,nt,-63,?,i,i,i
COc1ccc(Nc2c(CCc3ccccc3)nc3nc(C)cc(C)n23)cc1,nt,i,18µM,nt,nt,13µM
Cc1cc(Nc2ccccc2)nc(NCc2ccccc2)n1,i,-88.2,8.2µM,i,4.61µM,4.11µM
CC1=NN(C(=O)c2csc(C(C)C)c2)C(O)(C(F)(F)F)C1 (stereo unspecified),i,i,0.731µM,i,i,1.03µM
CCOC(=O)c1cc2c(=O)n3ccccc3nc2n(CC2CCCO2)c1=NC(=O)c1ccccc1OCC (stereo unspecified),i,nt,16µM,nt,nt,15µM
COc1ccc(-c2noc(CCC(N)=O)n2)cc1OC,i,i,?,i,?,i
CN(C)CCNC(=O)C1CCN(c2ncnc3c2nc2n3CCCCC2)CC1,i,nt,i,nt,nt,i
COc1ccc2c(c1)c1c(c(=O)n(-c3cccc(C)c3)c(=O)n1CC(=O)NCc1ccc(C)cc1)n2C,i,nt,?,nt,nt,?
Cc1cc(-c2csc(NC(=O)c3ccc(S(=O)(=O)N(C)C)cc3)n2)c(C)n1-c1ccccc1,i,i,?,i,9.2µM,18.4µM
O=C(O)c1c(-c2ccccc2)oc2ccc(OCc3ccc(Cl)c(Cl)c3)cc12,i[12.3 µM],nt,?,nt,nt,?
COc1ccc(C(CNC(=O)Cc2ccccc2F)N2CCCCC2)cc1 (stereo unspecified),i,i,i,i,?,i
C=C(C)CNC(=S)N1CCNC(=O)C1CC(=O)OC (stereo unspecified),i,i,i,i,i,i

# Screening results (PubChem BioAssay)
